The target of the assay is Tyrosine-protein kinase Lck (Homo sapiens) (UniProt P06239). To be noted: at 0.1 µM.
Sequence of Tyrosine-protein kinase Lck (Homo sapiens) (P06239 2-509 limits assumed): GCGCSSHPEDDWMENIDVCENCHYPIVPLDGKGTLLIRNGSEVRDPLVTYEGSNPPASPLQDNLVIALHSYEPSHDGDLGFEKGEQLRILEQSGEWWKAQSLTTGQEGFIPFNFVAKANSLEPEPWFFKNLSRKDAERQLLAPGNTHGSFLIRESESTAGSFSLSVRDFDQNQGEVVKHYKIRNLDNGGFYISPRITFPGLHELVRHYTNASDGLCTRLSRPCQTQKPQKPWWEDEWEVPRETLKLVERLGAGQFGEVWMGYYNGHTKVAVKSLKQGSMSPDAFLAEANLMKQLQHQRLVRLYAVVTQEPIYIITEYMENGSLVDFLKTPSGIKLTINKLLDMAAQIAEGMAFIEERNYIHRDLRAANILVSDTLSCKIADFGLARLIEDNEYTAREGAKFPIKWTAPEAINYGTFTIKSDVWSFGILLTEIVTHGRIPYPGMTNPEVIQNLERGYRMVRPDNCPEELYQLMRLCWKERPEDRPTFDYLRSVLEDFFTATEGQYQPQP
What is called inhibition is the relative decrease from the control value, in per cent. A high value points to a strong effect. The compound `c1ccc(COc2ccc(Nc3ncnc4ccc(-c5ccco5)cc34)cc2)cc1` yielded an inhibition of 0.84%.

Take `N#Cc1c(NC(=O)c2ccc(F)cc2)sc2c1CCCC2`: the inhibition amounted to 0.7%.

`COc1cc(/C=N/Nc2ncnc3[nH]ncc23)ccc1O`: the inhibition was 12.5%.

Regarding `Nc1nc(-c2cccc(Cl)c2)c(-c2ccc3ncccc3n2)s1`, the inhibition worked out at 2.31%.

`COc1cc2ncn(-c3cc(OCc4ccccc4C(F)(F)F)c(C(=O)N(C)C)s3)c2cc1OC`: the inhibition was found to be 2.04%.

Consider `COC(=O)Nc1nc2ccc(S(=O)(=O)c3ccc(NC(=O)Nc4cc(C(F)(F)F)ccc4F)cc3)cc2[nH]1`, for which the inhibition is 2.26%.

Regarding `COc1ccc(-c2cc3c(N)ncnc3o2)cc1`, the inhibition is 0.2%.

With `COc1cc(N2CCN(C(C)C)CC2)ccc1Nc1nc(Nc2ccc(F)cc2C(N)=O)c2cc[nH]c2n1`, the inhibition was found to be 2.34%.

The compound `CC1=C(C(=O)Nc2cc(Cl)c3[nH]ncc3c2)C(c2ccc(C(F)(F)F)cc2)CC(=O)N1` (stereo not drawn) had an inhibition of 4.9%.

With `CC(=O)NCc1cccc(C#Cc2cncnc2Nc2ccc(OCc3cccc(F)c3)c(Cl)c2)c1`, the inhibition turned out to be 0.34%.

`CCn1c(-c2nonc2N)nc2c(C#CC(C)(C)O)ncc(OC3CCNCC3)c21` displayed an inhibition of 2.33%.

Consider `NS(=O)(=O)c1ccc(Nc2ncc(-c3ccccc3)o2)cc1`, for which the inhibition was 1.77%.

On to `CCCN(CCS(C)(=O)=O)Cc1ccc(-c2ccc3ncnc(Nc4ccc(OCc5cccc(F)c5)c(Cl)c4)c3c2)o1`, for which the inhibition amounted to 2.06%.

Consider `CN1CCC(n2cnc(-c3ccc(F)cc3)c2-c2ccnc(Nc3ccccc3)n2)CC1`, for which the inhibition was 4.17%.

On to `COc1ccc(CNC(=O)c2ccc(-c3cc(-c4nnc(C)o4)ccc3C)cc2)cc1`, for which the inhibition turned out to be 0.44%.

Take `COc1cc(Nc2nccc(Nc3ccc4c(C)n[nH]c4c3)n2)cc(OC)c1OC`: the inhibition was determined as 34.4%.

As to `CN1CCC(n2cnc(-c3ccc(F)cc3)c2-c2ccnc(N)n2)CC1`, the inhibition was found to be 2.45%.

In turn, `COc1ccc2c(-c3ccnc(Nc4cccc(OC(F)(F)F)c4)n3)cnn2n1` yielded an inhibition of 1.54%.
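Also: reported values are mean percent inhibition of Lck.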
